Shiga inhibitor – A qHTS for Small Molecule Inhibitors of Shiga Toxin. Vero cells, Shiga toxin protein synthesis inhibition reporter. inhibition, % at 38.7 µM. 9.2% of 290,000 active. AID 2315, 2010; in the data active means inhibition mostly above about 28%, no sharp cut-off; inactive means mostly below about 43%; further: 0% is about no effect
Pf growth 96h – Primary qHTS for delayed death inhibitors of the malarial parasite plastid, 96 hour incubation. 6.9% of 320,000 active. Potency, µM (series often up to 28.7 µM), for inactives: at the top dose activity change, negative = inhibition, usual class: inhibitors. P. falciparum luciferase reporter growth, 96 h; further: potency means the concentration at half of the fitted maximal effect; on the % scale 0 is the no-effect control and ±100 the full control effect
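P. falciparum expressing integrated firefly luciferase, in erythrocytes at 2% hematocrit, 0.05% parasitemia, incubated with compounds 96 h at 37 C, 5% CO2. Growth inhibition read as loss of luminescence; two-generation exposure targets delayed-death apicoplast inhibitors.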
Cycloheximide cs – Cycloheximide Counterscreen for Small Molecule Inhibitors of Shiga Toxin; cell reporter, cycloheximide protein synthesis inhibition counterscreen; max response, %; 12% of 300,000 active; in the data active means max response mostly above about 13%, no sharp cut-off; inactive means mostly below about 14%; further: read at 38.3 µM for the half of the compounds with a filed dose; 0% is about no effect
HCV inhibitor – qHTS Assay for Inhibitors of Hepatitis C Virus (HCV). Huh7.5.1 HCVcc-Cre infection, luciferase reporter, 44 h. Potency, µM (titrated, usually from 41.8 µM), without a hit: top-dose activity change, negative = inhibition, most hits filed as inhibitors. 3.4% of 340,000 active. AID 651820, 2012; further: potency means the concentration at half of the fitted maximal effect; on the % scale 0 is the no-effect control and ±100 the full control effect
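Reporter virus HCVcc-Cre (~0.5 moi) infects cells exposed to compound; seeding density 1,000 cells/well with 4 h settling beforehand. Luminescence, 15 sec read, taken 44 h post-infection following a 15 min RT substrate incubation.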
Pf growth 48h – Primary qHTS for delayed death inhibitors of the malarial parasite plastid, 48 hour incubation; AID 504832, 2011; P. falciparum luciferase growth in erythrocytes, 48 h; Potency, µM (doses to about 28.7 µM), for the others: at the top dose activity change, negative = inhibition, most hits filed as inhibitors; 5.9% of 310,000 active; further: potency means the concentration at half of the fitted maximal effect; on the % scale 0 is the no-effect control and ±100 the full control effect
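Erythrocytes infected with P. falciparum carrying an integrated firefly luciferase reporter (2% hematocrit, 0.1% parasitemia final) were exposed to compounds in RPMI 1640 with 0.5% Albumax at 37 C, 5% CO2. Growth inhibition was scored as reduced luminescence.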
HCMV inh – qHTS Assay for inhibitors of the human cytomegalovirus (HCMV); activity change, negative = inhibition, % at 57.5 µM; 4.5% of 410,000 active; HFF cells, HCMV-luciferase reporter, 72 h; stronger effect = lower value; in the data active means activity change below about -60%; inconclusive means no clear call, values can overlap the other calls; inactive means above about -39%; further: on the % scale 0 is the no-effect control and ±100 the full control effect
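HFF cells seeded 16 h at 37C, treated with compounds, infected with luciferase-reporter HCMV at MOI 1 PFU/cell; luciferase read at 72 h post infection, normalized to buffer-only and Salinomycin controls.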
Numbers without * were called inactive; ? = inconclusive; · = not tested or not shown; [ ] = remark or other dose. Compounds with a hit are over-represented: about 21% of the library has one in this group of screens. Unless noted, the call rests on the fitted dose curve; in most records, active means well fitted inhibition curve with a large enough effect; inconclusive means small, poorly fitted or top-dose-only effect, or another doubt; inactive means no such curve, though single readings can be large or run the other way.

SMILES	Shiga inhibitor	Pf growth 96h	Cycloheximide cs	HCV inhibitor	Pf growth 48h	HCMV inh
O=C(CCn1c(=O)c2cccn2c2cccnc21)N1CCN(c2cccc(Cl)c2)CC1	-2	?	-4	11µM*	9.3µM*	-2
c1cncc(C(c2nnnn2C2CCCC2)N2CCCC2)c1 (stereo not drawn)	14	9.3µM*	1	5%	-26%	-19
S=C(NCCc1c[nH]c2ccccc12)NC1CCCCC1	60	-2%	16	-1%	23%	-37
CCOC(=O)c1[nH]c2ccccc2c1NC(=O)c1ccc(S(=O)(=O)N2CCCC2)cc1	2	12µM*	-5	-8%[8.37 µM]	?	96
Cc1ccc(C(=O)O)cc1NCc1ccncc1	·	-15%	1	19%	0%	-6
CCOc1ccc(NC(=O)CN(C)C(=O)c2cc(S(=O)(=O)N3CCCCC3)ccc2Cl)cc1OCC	·	?	·	2%	-2%	-15
Cc1nc(-c2ccc(F)cc2)c(CC(=O)Nc2ccc(C)c(S(=O)(=O)N3CCOCC3)c2)s1	-8	9.3µM*	2	7.9µM*	8.3µM*	·
O=C(c1ccc(F)c(S(=O)(=O)N2CCOCC2)c1)N1CCN(c2ccc(F)cc2)CC1	·	6.6µM*	·	19%	?	-65*
Cc1ccc(CNS(=O)(=O)c2ccc3c(c2)NC(=O)CS3)cc1	-13	-12%	16	6%	-9%	-22
COc1ccc(CCN2C(=O)CC(NNC(=O)c3ccccc3Br)C2=O)cc1 (stereo not drawn)	-7	26%	-2	1%	15%	-65*
COc1ccccc1NC(=O)CCc1nc(-c2cccs2)no1	-6	22%	-1	-5%	·	31
Cn1cccc1/C=C1\SC(=Nc2ccccc2)NC1=O	85*	7.4µM*	44*	7.9µM*	67%	2
CCCNC(=O)C1(C)CCCN(C(=O)COc2ccc(Cl)cc2Cl)C1 (stereo not drawn)	·	·	·	·	·	-100*
Cc1ccc(-c2nnn(CC(=O)Nc3ccc(S(=O)(=O)N4CCC(C)CC4)cc3)n2)cc1	13	?	7	?	-13%	-75*
Cc1ccc2nc(Cl)c(C3CC(c4cccs4)=NN3C(=O)CCCC(=O)O)cc2c1 (stereo not drawn)	13	-9%	2	8%	2%	-25
COc1cccc(-c2nn(-c3ccc(C)cc3)cc2C(=O)NCC(c2cccs2)N2CCOCC2)c1 (stereo not drawn)	·	?	·	?	3.3µM*	?
CN(C)C(=O)CCC(=O)N1CCCC(C(=O)c2ccc(C(F)(F)F)cc2)C1 (stereo not drawn)	-4	5%	-7	15%	6%	?
Cc1ccc(S(=O)(=O)CCC(=O)Nc2ccc(S(=O)(=O)N(C)C)cc2)cc1	-5	?	2	·	-30%	·
CCOC(=O)C1(C(=O)OCC)CCN(S(=O)(=O)c2ccccc2)CC1	·	·	·	-5%	·	1
COc1ccccc1-c1nc(C#N)c(N2CCC(Cc3ccccc3)CC2)o1	8	10%	5	?	?	-3
COCC(=O)N1CCC(Oc2ccc(C(=O)NC3Cc4ccccc4C3)cc2)CC1	55*	10µM*	27*	-14%	18%	·
C#CCNC(=O)C1=C[C@@H](c2csc3ccccc23)C[C@@H](OCc2ccc(CO)cc2)O1	-4	5.2µM*	-2	-24%	?	-17
S=C(NCc1ccco1)NCc1ccco1	·	·	·	18%	·	-38
Oc1ccc(-c2nccc(-c3ccc(Cl)cc3)n2)cc1	123*	79%	53*	3%	69%	-12
CC(C)N(Cc1nc(-c2ccccc2)no1)C(=O)COc1ccccc1	26	2%	1	-10%	·	-3
SMILES	Shiga inhibitor	Pf growth 96h	Cycloheximide cs	HCV inhibitor	Pf growth 48h	HCMV inh
O=C(Nc1ccc(Cc2ccncc2)cc1)c1ccc(Br)o1	34	·	15*	-10%	-1%	-35
Cc1ccc(Nc2ncnc(N)n2)cc1	50*	-38%	36*	-1%	111%	148
Cn1c(NCc2cccc(Br)c2)nc2ccccc21	26*	-4%	13*	-27%	-12%	71
N#Cc1nc(-c2cccs2)oc1N1CCN(c2ccccc2)CC1	-4	5%	-2	2.8µM*	0%	1
CC1CCCN(C(=O)C23CCC(C)(C(=O)C2)C3(C)C)C1 (stereo not drawn)	11	9.3µM*	-1	3%	8%	17
Cn1c(CSc2ncccn2)nnc1SCC(=O)N1CCCC1	16	?	1	-2%	11%	59
COc1ccc(NC(=O)CO/N=C(\C)c2cccs2)cc1	-6	17%	13	5%	-17%	?
Cc1ccc(NC(=O)c2ccccc2-c2ccc(C(F)(F)F)cc2)cc1S(=O)(=O)N1CCOCC1	-5	?	-2	?	?	-36
O=C(NNC(=O)c1ccccc1F)c1cccc(Cl)c1	80*	104%	22*	?	91%	67
NCCCC(N)CC(=O)NC1CNC(=O)C(C2CC(O)N=C(N)N2)NC(=O)/C(=C/NC(N)=O)NC(=O)C(CO)NC(=O)C(CO)NC1=O (stereo not drawn)	·	7%	·	·	3%	·
COc1ccc2c(c1OC)C(=O)OC2Nc1nc2ccccc2s1 (stereo not drawn)	12	76%	8	22%	70%	24
O=C(NC1=NCCS1)c1csc2ccccc12	59*	0%	39*	7.1µM*	257%	243
C=CCOc1ccc(/C=N/O)cc1Cl	50*	3.3µM*	20*	-12%	40%	47
COC(=O)C1=C(c2ccc(F)cc2OCc2ccccc2)C[C@@H]2CC[C@H]1N2C(=O)NCc1ccc(N(C)C)cc1	·	?	·	?	12µM*	13
CCn1c(-c2ccc(F)cc2)cnc1SCC(=O)N1CCCCC1C (stereo not drawn)	93*	29%	41*	·	·	·
O=C(N/N=C/C=C\c1ccccc1[N+](=O)[O-])c1cc(-c2ccc3ccccc3c2)n[nH]1	25	15%	11*	?	-61%	?
CC(=O)c1ccc(S(=O)(=O)N2CCn3cccc3C2c2ccc(F)c(F)c2)cc1 (stereo not drawn)	·	·	·	·	·	-32
CCOC(=O)c1sc2ncn(CC(=O)Nc3ccc(C)cc3C)c(=O)c2c1C	·	·	·	·	·	-1
O=C(NC1=NCCS1)Nc1ccccc1	65*	88%	36*	18%	337%	70
C[C@@H]1CN([C@@H](C)CO)C(=O)CCCn2nncc2CO[C@H]1CN(C)CC1CC1	·	·	·	·	·	-14
COc1ccc(OC)c(CCNC(=O)CC2(CC3=NS(=O)(=O)c4ccccc4N3)CCCC2)c1	-3	16%	0	?	?	61
CN(CCC#N)C(=O)COC(=O)c1ccccc1OCc1ccccc1Cl	11	13%	6	5%	11%	12
